Screening data as filed in PubChem BioAssay.
Vaccinia Venus = inhibitors of vaccinia virus (Venus reporter); Vaccinia virus Venus reporter expression, fluorescence; Potency, µM (series often up to 36.5 µM), inactives show at the top dose activity change, negative = inhibition, usual class: inhibitors; 0.46% of 330,000 active; AID 720580; calls by dose curve; tested in A549 cells; note: potency is the fitted concentration of half-maximal effect; nearly all actives have a fitted effect of over 30% in size
LASV entry inh = Lassa virus entry inhibition; Lassa virus pseudotype entry inhibition, cell reporter; 1.2% of 300,000 active; Potency, µM (doses to about 37.9 µM), for inactives: top-dose activity change, negative = inhibition, actives largely listed as inhibitors; calls by dose curve; tested in HEK293 cells; note: potency is the fitted concentration of half-maximal effect; nearly all actives have a fitted effect of over 50% in size
VACV mCherry inh = vaccinia inhibition (mCherry reporter); Vaccinia virus mCherry reporter infection, fluorescence; Potency, µM (doses to about 36.5 µM), for the others: at the highest dose activity change, negative = inhibition, usual class: inhibitors; 0.63% of 310,000 active; AID 720579; calls by dose curve; tested in A549 cells; note: potency is the fitted concentration of half-maximal effect; nearly all actives have a fitted effect of over 35% in size
HCMV inh = human cytomegalovirus inhibition; HFF cells, HCMV-luciferase reporter, 72 h; active compounds read low; activity change, negative = inhibition, % at 57.5 µM; 4.5% of 410,000 active; in the data active = activity change below about -60%; inconclusive = no clear call, values can overlap the other calls; inactive = above about -39%
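Two compound doses tested in HFFs infected with HCMV-luciferase, MOI 1 PFU/cell, 72 h at 37C. Lysate luminescence read with OneGlo; data normalized against buffer-only and 10uM Salinomycin inhibitor controls.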
Marburg entry inh = blocks Marburg virus binding to or entry into cells. Marburg virus pseudotyped entry inhibition, cell reporter. Potency, µM (doses to about 37.8 µM), for inactives: top-dose activity change, negative = inhibition, hits mostly inhibitors. 1.8% of 300,000 active. AID 540276; calls by dose curve; tested in HEK293 cells; note: potency is the fitted concentration of half-maximal effect
HCV inhibitor = HCV inhibition | AID 651820 | 3.4% of 340,000 active | Potency, µM (titrated, usually from 41.8 µM), without a hit: at the top dose activity change, negative = inhibition, actives largely listed as inhibitors | Huh7.5.1 HCVcc-Cre infection, luciferase reporter, 44 h; active = well fitted inhibition curve with a large enough effect; inconclusive = small, poorly fitted or top-dose-only effect, or another doubt; inactive = no such curve, though single readings can be large or run the other way; note: potency is the fitted concentration of half-maximal effect
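Infectious HCVcc-Cre (~0.5 moi) was added to cells just after compound, with cells seeded 4 h earlier at 1,000 per well. Luciferase activity after 44 h culture reported infection; substrate was incubated 15 min at room temperature before reading.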
Numbers without * were called inactive; i = inactive; u = inconclusive; x = no result given; ! = not active in a repeat; [ ] = another dose, or the depositor's remark. In the library only some 7.8% were active in any assay of this set; here they are far more common. % is set by controls: 0 for no effect and ±100 for the full control effect.

SMILES	Vaccinia Venus	LASV entry inh	VACV mCherry inh	HCMV inh	Marburg entry inh	HCV inhibitor
COc1ccc2c(c1)c1nnc(SCCN3CCOCC3)nc1n2C	-11%	x	-8%	x	x	x
C=C[C@@H]1c2c(F)cccc2N(S(=O)(=O)c2ccc(C)cc2)[C@H](c2ccc(C(=O)OC)cc2)C1(C#N)C#N	-23%	x	-12%	-36	x	-14%
COc1c(C(=O)Nc2ccc(CN3CCOCC3)cc2)cc2ccccc2c1Br	u	-24%	-16%	4	11%	13µM*
CN(C)c1ccc(/C=N/Nc2nc3ccccc3o2)cc1	-29%	5.6µM*	u	-16	u	10%
O=S(=O)(NCCSc1nnnn1-c1ccccc1)c1cccs1	u	2%	x	-81*	u	u
O=C(CSc1nnc(NC(=O)C2CC2)s1)Nc1ccccc1Cl	-3%	x	4%	-63*	u	24%
CN(C)c1cccc(C(=O)N[C@H]2CC[C@@]34CCCN3C(=O)CCC[C@H]4[C@H]2Cc2ccccc2)c1	x	x	x	-12	x	x
CC1=C(C)CS(=O)N(S(=O)(=O)c2ccccc2)C1 (stereo not given)	x	10%	x	-16	13µM*	22%
Cc1ccccc1Nc1c(C)c(C)nc2ncnn12	-5%	-27%	-14%	u	u	11µM*
Cc1cn(C)c(CC(=O)Nc2ccc(F)cc2Cl)c1C(=O)O	-6%	u	-7%	-2	x	x
COc1cccc(NC(=O)CCc2nc(-c3ccc(C(C)(C)C)cc3)no2)c1	-2%	u	1%	-82*	u	x
CCc1ccc2[nH]c3nc(SCC(=O)NCC4CCCO4)nnc3c2c1 (stereo not given)	-16%	x	-1%	u	u	u
CN1C(=O)C(C(Nc2ccccc2)c2ccc(Br)cc2)c2ccccc21 (stereo not given)	x	x	x	49	x	x
CCOC(=O)c1cc(C)n(CC2CCC(C(=O)Nc3ccccc3OC)CC2)c1C (stereo not given)	-9%	-1%[46.1 µM]	-15%	-30	x	x
Cc1ccc(NC(=S)NC(=O)/C=C/c2ccco2)c(O)c1	-1%	-23%[46.1 µM]	-28%	-64*	-18%[46.1 µM]	u
O=C(Nc1ccc2c(c1)C(=O)OC2)c1ccccc1Cl	-8%	0%[46.1 µM]	-5%	-91*	u	4%
O=C(NCc1ccccc1F)Nc1nnc([C@@H]2C[C@H](O)[C@@H](CO)O2)s1	-6%	x	39%	0	x	x
CC1CCN(C(=O)CSc2nc(-c3ccc(C(C)C)cc3)no2)CC1	-10%	17%[46.1 µM]	-11%	7	x	x
CCC1=Nc2cc(C(=O)NCCN(CC)CC)ccc2Sc2ccccc21	-11%	u	-12%	u	u	x
CC(O)(c1cccnc1)c1nc(/C=C/c2ccccc2)cs1 (stereo not given)	-11%	x	-24%	-83*	x	x
COC(=O)c1sc2nc(C)cc(C)c2c1N	3%	21%[46.1 µM]	-15%	-18	u	10%
O=C(Cc1cccs1)Nc1nc(-c2ccc(F)cc2F)cs1	x	1.6µM*	x	0	u	11µM*
COc1ccc(Nc2ccnc3ccccc23)cc1	-20%	-4%	x	u	u	u
Cc1csc(C(C)N(C)C(=O)c2cc(NC(=O)C3CCC3)c3c(c2)nc(-c2ccncc2)n3C)n1 (stereo not given)	-11%	x	i	x	x	x
O=C(NCCCN1CCOCC1)c1cc(-c2ccccc2)nc2ccccc12	-9%	0%[46.1 µM]	i	-24	-4%	3%
SMILES	Vaccinia Venus	LASV entry inh	VACV mCherry inh	HCMV inh	Marburg entry inh	HCV inhibitor
COc1ccc(-c2nnc(-c3ccc(Br)o3)o2)cc1OC	x	3%	x	-107*	21%	-16%
CN(C)c1cccc(Nc2nccc3[nH]c(-c4ccsc4)cc23)c1	x	x	x	-8	x	x
CSc1ccc(CN2CCC(n3nccc3NC(=O)CCCc3ccccc3)CC2)cc1	-25%	u	-23%	-68*	u	u
Brc1ccc(-c2cn3ccccc3n2)cc1	3%	2.8µM*	0%	68	u	-13%
CCC(CO)Oc1cc(NCc2ccccc2C(F)(F)F)c2ncn(C(C)C)c2c1 (stereo not given)	-19%	x	-9%	70	x	1.3µM*
O=C(CCn1c(=O)c2cccn2c2ccc(F)cc21)NCc1cccc(F)c1	-7%[7.34 µM]	x	-14%[7.34 µM]	-30	x	u
CCOC(=O)C1(Cc2cccc(OC)c2)CCN(Cc2ccc(OC)c(OC)c2)CC1	-18%	u	i	-27	4.5µM*	11µM*
CC(=O)c1ccc(NC(=O)CSc2cn(CC(=O)N(C(C)C)C(C)C)c3ccccc23)cc1	-8%	0%[46.1 µM]	-2%	-38	x	x
C[C@@H]1CCCCO[C@@H](CN(C)Cc2ccc3c(c2)OCO3)[C@@H](C)CN([C@H](C)CO)C(=O)c2cc(NS(=O)(=O)c3ccccc3)ccc2O1	u	x	-27%	-69*	x	x
CN(C)CCNC(=O)C(=O)c1c(-c2ccccc2)cc2ccccn12	-9%	3%	-9%	-40	-5%[46.1 µM]	4%
COc1ccc(OC)c(CN2CCN(C(=O)c3cc(S(=O)(=O)Nc4ccccc4OC)ccc3C)CC2)c1	-28%	u	-6%	-8	u	14µM*
Cc1cccc(-c2ocnc2C(=O)Nc2ccccc2NC(=O)c2ccccn2)c1	-4%	u	-28%	-98*	u	u
CCc1noc(C)c1C(=O)N1CCOc2ccc(CN3CCN(c4ccccn4)CC3)cc2C1	-8%	x	-11%	x	x	x
Cc1ccc([C@H]2C[C@@H](O)[C@H](n3cc(C4CC4)nn3)CN2Cc2cccs2)cc1	-28%	u	i	-13	x	x
CN1OC(C)(CC(=O)Nc2ccccc2)N=C1c1ccccc1 (stereo not given)	x	x	x	-27	x	x
